Screens: PubChem, National Center for Advancing Translational Sciences (NCATS)
In the library only some 8.9% were active in any assay of this set; here they are far more common.
SW480 rerep = A quantitative high throughput screen for small molecules that induce DNA re-replication in SW480 colon adenocarcinoma cells; SW480 DNA re-replication, Hoechst DNA content imaging, 48 h; Potency, µM (series often up to 46.1 µM), without a hit: at the highest dose re-replication activation, hits mostly activators; 340,000 tested, 1.8% active; AID 624297, 2012; also: potency is read from the fitted curve at half-maximal effect; % of control where 0% means no effect; nearly all actives have a fitted effect of over 55% in size
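Readout is total intensity of Hoechst-stained nuclei, excited at 405 nm and collected at 500-530 nm. Compound treatment lasted 48 hr at 37 C in 5% CO2 before staining.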
D3 antag = qHTS of D3 Dopamine Receptor Antagonist: qHTS. D(3) dopamine receptor (Homo sapiens), P35462. D3R cells, DiscoveRx beta-arrestin luminescence, antagonist mode; stronger effect = lower value. 360,000 tested, 2.5% active. max response, negative = inhibition, %; in the data active = max response below about -50%; inconclusive = no clear call, values can overlap the other calls; also: % is scaled to controls: 0 for no effect and ±100 for the full control effect
Target sequence (P35462 whole entry, looked up): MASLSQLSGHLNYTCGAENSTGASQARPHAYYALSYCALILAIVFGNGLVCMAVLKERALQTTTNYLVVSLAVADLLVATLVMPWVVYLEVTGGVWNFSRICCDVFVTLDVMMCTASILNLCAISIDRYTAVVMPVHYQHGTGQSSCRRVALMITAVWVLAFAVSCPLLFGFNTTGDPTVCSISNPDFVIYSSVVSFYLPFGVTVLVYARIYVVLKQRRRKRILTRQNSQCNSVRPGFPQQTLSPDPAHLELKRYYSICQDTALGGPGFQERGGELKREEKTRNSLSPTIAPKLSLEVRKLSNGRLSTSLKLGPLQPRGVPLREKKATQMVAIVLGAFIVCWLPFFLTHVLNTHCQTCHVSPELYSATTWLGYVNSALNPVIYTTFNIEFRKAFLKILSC
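Cells plated overnight at 1500 cells/well, then exposed to library compounds with dopamine controls for 90 minutes at 37 degrees C. DiscoveRx reagent added for 30–60 minutes at room temperature; luminescence read, quantitative HTS format.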
KB-V1 cytotox = qHTS assay for MDR1-selective chemotherapeutics: Primary screen using the drug-selected MDR subline cells KB-V1; KB-V1 MDR cells viability, CellTiter-Glo, 72 h; Potency, µM (top dose mostly 46.1 µM), hits mostly cytotoxic; 400,000 tested, 3.4% active; also: potency is read from the fitted curve at half-maximal effect; % is scaled to controls: 0 for no effect and ±100 for the full control effect; nearly all actives have a fitted effect of over 60% in size
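KB-V1 MDR subline cells in DMEM (phenol-red free, 10% FBS) exposed to compounds in qHTS concentration series for 72 h at 37 degrees C. Viability read by CellTiter-Glo luminescence; concentration-effect curves fitted after normalization and correction.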
KB-3-1 cytotox = qHTS assay for MDR1-selective chemotherapeutics: Primary screen using the parental adenocarcinoma cell KB-3-1 | KB-3-1 viability, CellTiter-Glo ATP luminescence, 72 h | 400,000 tested, 1.4% active | Potency, µM (series often up to 46.1 µM), hits mostly cytotoxic | AID 1347075, 2019; also: potency is read from the fitted curve at half-maximal effect; % is scaled to controls: 0 for no effect and ±100 for the full control effect; nearly all actives have a fitted effect of over 60% in size
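Viability of parental KB-3-1 cells, measured by CellTiter-Glo luminescence, followed a 72 h incubation at 37 °C with pinned compounds in phenol-red-free DMEM containing 10% FBS.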
DRD3 agonist = qHTS of D3 Dopamine Receptor Agonist: qHTS; D3R DiscoveRx beta-arrestin cells, luminescence, 90 min; max activation, %; 410,000 tested, 0.58% active; AID 652048, 2013; in the data active = max activation above about 30%; also: 0% is about no effect
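Agonist-mode cell screen: cells plated at 1500/well and incubated overnight at 37 °C, then exposed to library compounds for 90 min at 37 °C. Detection reagent was added for 30–60 min at room temperature, and luminescence was read.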
MCF10A rerep = A quantitative high throughput screen for small molecules that induce DNA re-replication in MCF 10a normal breast cells; MCF 10A DNA re-replication, Hoechst nuclear intensity, 48 h; Potency, µM (highest dose often 46.1 µM), inactives show top-dose activity, positive = re-replication, actives largely listed as activators; 350,000 tested, 2.9% active; also: potency is read from the fitted curve at half-maximal effect; % of control where 0% means no effect; nearly all actives have a fitted effect of over 50% in size
* = called active by the depositor; i = inactive; ? = inconclusive; . = not tested or not shown; ! = repeats disagree; [ ] = remark or other dose. Unless noted, calls follow the shape of the dose curve; as a rule, active = well fitted curve in the direction sought with a large enough effect; inconclusive = small, poorly fitted or top-dose-only effect, or another doubt; inactive = no such curve, though single readings can be large; an effect the other way counts as inactive or inconclusive.

SMILES	SW480 rerep	D3 antag	KB-V1 cytotox	KB-3-1 cytotox	DRD3 agonist	MCF10A rerep
Cc1occc1C(=O)N=Nc1c(O)n(C)c2ccccc12	?	-9.7	i	i	2.3	-2.6%
O=C(NNC(=O)c1cccc(S(=O)(=O)N2CCCCC2)c1)c1ccccc1	-4.4%	-9.9	i	i	-1.7	-7.9%
CCOC(=O)c1c(S(=O)(=O)N2CCC(C(=O)Nc3ccc(C)cn3)CC2)c(C)n(C)c1C	.	.	?	i	4.4	.
COc1ccc(NC(=O)c2cc(-c3ccc(F)cc3OC)n[nH]2)cc1OC	.	-0.4	i	i	-3.5	.
CCOc1cc(Cl)c(NC(=O)CC)cc1OCC	18.4µM*	17.2	i	i	3.2	-1.4%
CCC1=Nc2cc(C(=O)NCCCN3CCOCC3)ccc2Sc2ccccc21	7.1%	-11.7	i	i	-2.5	?
O=C(NCC(c1cccnc1)N1CCN(Cc2ccccc2)CC1)C(=O)Nc1cccc(Cl)c1 (centres undefined)	.	.	i	i	-0.2	.
CCOC(=O)c1ccc(NC(=O)C2=C(C)Nc3nc(SCc4ccc(Cl)cc4)nn3C2c2ccc(C)cc2)cc1 (centres undefined)	.	.	i	i	-7.1	.
O=C(CN1c2cccc3cccc(c23)S1(=O)=O)N1CCN(c2ccccc2)CC1	2.4%	-5.0	9.2µM*	i	-2.3	8.8%
CSCCC(NC(=O)c1ccco1)C(=O)NCc1ccc2c(c1)OCO2 (centres undefined)	-5.4%	18.2	i	i	6.6	-1.4%
O=C(N/N=C/c1ccc(Cl)c([N+](=O)[O-])c1)C1CC1	-7.7%	-8.0	i	i	-2.1	8.7%
C[C@H](CO)N1C[C@H](C)[C@@H](CN(C)C(=O)Nc2ccc3c(c2)OCO3)Oc2c(NC(=O)Nc3ccc(C(F)(F)F)cc3)cccc2C1=O	5.4%	93.9	?	i	32.3*	-17.8%
CC(=O)N(CCCN(C)C)Cc1ccccn1	-9.2%	0.0	?	i	44.2*	1.7%
COc1ccc(-c2cn[nH]c2-c2ccc(OCc3ccc(F)cc3)cc2O)cc1OC	18.4µM*	-10.6	?	?	-2.7	20.6µM*
Cc1ccc2nc(N3CCN(C(=O)CCC(=O)O)CC3)nc(-c3ccccc3)c2c1	14.3%	14.6	i	i	3.4	20.6µM*
CCOC(=O)c1cc2c(=O)n3ccccc3nc2n(Cc2ccccc2)c1=N	?	15.0	i	i	12.8	?
O=C(CCCc1nc(-c2ccc(Cl)cc2)no1)N1CCOCC1	-11.2%	-12.1	9.2µM*	?	-16.3	2.5%
COC(C[C@H](O)C[C@H](O)[C@H](C)OCc1ccccc1)OC	-64.3%[9.22 µM]	-21.4	?	i	7.3	3.8%
CCCCCCN1C[C@H](n2cc(COC(=O)c3ccccc3)nn2)[C@@H](O)C[C@@H]1c1ccc(OC)cc1	.	0.9	i	i	3.2	.
OC[C@@H]1CN(CCN2CCOCC2)C[C@H](n2cnc3c(NC4CCCC4)ncnc32)O1	.	-51.2*	i	i	-10.5	.
O=C(Nc1cccc(C(F)(F)F)c1)c1cc(-c2cccs2)on1	-3.4%	-64.8*	i	i	-67.1	-9.5%
C/C(=N/NC(=O)c1ccc2c(c1)OCO2)c1ccc(NC(=O)c2ccc(F)cc2)cc1	-3.1%	1.3	i	i	8.5	-0.5%
COc1ccccc1NCC(=O)N/N=C/c1c(O)ccc2ccccc12	3.26µM*	4.1	i	?	7.7	?
Cc1ccc(C(=O)N2CCN(c3ccc([N+](=O)[O-])c(NCc4cccnc4)c3)CC2)cc1	2.4%	28.1	?	i	1.8	7.4%
CCC(C)Cn1cnc2c(SCc3ccccc3F)nc(N)nc21 (centres undefined)	?	-8.1	i	i	0.7	18.4µM*
SMILES	SW480 rerep	D3 antag	KB-V1 cytotox	KB-3-1 cytotox	DRD3 agonist	MCF10A rerep
CCOC(=O)c1ccc(NC(=O)C2CCN(C(=O)N3CC(C)Oc4ccc(C)cc43)CC2)cc1 (centres undefined)	.	.	i	i	3.6	.
CC(Cc1ccc(O)c(O)c1)C(C)Cc1ccc(O)c(O)c1 (centres undefined)	0.366µM*!	12.0	i	i	16.5	?
CC1=Nc2cc(C(=O)NCC3CCCO3)ccc2Sc2ccc(Br)cc21 (centres undefined)	?	0.2	6.51µM*	11.6µM*	-3.6	18.4µM*
CCOC(=O)C1=C(NC(=S)NC(=O)c2ccccc2)c2ccccc2CC1(C)CC (centres undefined)	9.6%	2.5	?	16.4µM*	-0.7	13µM*
CC(C)Nc1nc(Cl)nc(N(C#N)CN2C(=O)c3ccccc3C2=O)n1	?	?	i	?	-3.3	16.4µM*
CN1CCN(Cc2nc3ccccc3c(=O)n2Cc2nc(-c3ccc4ccccc4c3)cs2)CC1	11.6µM*	74.6	20.6µM*!	?	-15.8	?
Cc1cc2c(cc1C)C(c1ccccc1F)CC(=O)N2 (centres undefined)	?	24.0	?	5.8µM*	13.1	24.0%
COC(=O)c1csc(C2OC(CO)C(O)C2O)n1 (centres undefined)	.	23.7	i	i	-0.6	.
COc1ccc(N(C(=O)Cc2cccs2)C(C(=O)NC2CCCC2)c2ccncc2)cc1 (centres undefined)	-1.8%	11.3	?	i	1.8	-1.0%
CCc1cc(=O)oc2c3c(c(Cl)cc12)OCN(Cc1cccc(OC)c1)C3	.	.	i	i	-19.4	.
COC(=O)c1c(NC(=O)c2cccs2)sc2c1CCC(C)C2 (centres undefined)	-5.5%	4.8	i	i	0.2	-3.4%
O=[N+]([O-])c1ccc(Nc2ccc(F)cc2)nc1	0.4%	-7.2	?	i	-9.2	-1.8%
CC(=O)C(=Cc1ccc(-c2ccccc2)cc1)C(=O)c1ccccc1	.	-53.1*	?	?	-9.6	.
COc1ccccc1NC(=O)CN1C(=O)C2(SCC(=O)N2c2ccc(C)c(C)c2)c2ccccc21 (centres undefined)	.	.	?	18.4µM*	3.9	.
Cc1ccc(C(=O)Nc2nnc(S(=O)(=O)N3CCc4ccccc43)s2)cc1	.	.	i	i	-5.4	.
COC(=O)[C@@]1(C(C)C)N=C(c2cc(OC)c(OC)c(OC)c2)[C@]2(O1)C(=O)N(C)c1ccccc12	.	3.8	i	i	6.3	.
CCN1CCN(CCCOc2ccc(Cl)cc2Br)CC1	?	?	i	i	-10.7	?
COc1ccc(N2CCN(C(=O)c3cnc(N4CCOCC4)c4ccccc34)CC2)cc1	.	.	i	i	9.1	.
O=C(CCc1ccc(O)c(O)c1)NNC(=S)NCCc1ccccc1	7.3%	-12.6	i	i	58.7*	?
O=C(CSc1nnc(-c2ccccn2)o1)Nc1ccccc1C(F)(F)F	-3.5%	3.6	?	i	7.7	-5.8%
COc1ccc(CCNC2CCC(c3ccccc3)CC2)cc1 (centres undefined)	-2.2%	-64.6*	i	i	-7.9	?
